Measurements taken from PubChem BioAssay (Tox21).
Values without a mark were called inactive. Active and inactive are the calls of the source. The call rests on the fitted dose curve; in most records, active means well fitted curve in the direction sought with a large enough effect in the repeat runs; inconclusive means weak or mixed curves; inactive means flat fitted curve, though single readings scatter.

assay: qHTS assay to test for compound auto fluorescence at 590 nm (red) in HepG2 cells (AID 720674); details: HepG2 autofluorescence, red 540/590 nm, 1 h; series mostly up to 91.3 µM; fluorescence, relative to Rose Bengal: at the top concentration
Source text: U.S. Tox21 Program National Center for Advancing Translational Sciences [NCATS] NIH Chemical Genomics Center [NCGC] U.S. Environmental Protection Agency [EPA] National Institutes of Environmental Health Sciences [NIEHS] National Toxicology Program [NTP] U.S. Food and Drug Administration [FDA] Tox21 Assay Overview: Compound auto fluorescence often interferes with screening of the compound library against various biological targets and signaling pathways. Some of these compounds may have fluorophoric properties. Such properties may interfere with the assay outputs resulting in false positives and/or negatives. To decrease such complications and ensure the compound activities are relevant in terms of biological response, the Tox21 10K compound library was screened for auto fluorescence. From the fluorophores used as reporter signals in our screening assays, the auto fluorescence equivalencies of compounds against three fluorophores have been evaluated: Triamterene, Fluorescein and Rose Bengal sodium for blue, green and red fluorescence, respectively. The fluorescence intensities were measured using Excitation/Emission wavelengths at 405/460nm, 485/535nm and 540/590nm for blue, green and red labels, respectively. This assay includes the red fluorescence data.
Tox21 Assay Protocol Summary: 2,000 HepG2 cells in 5 uL of culture medium (MEM containing 10% FBS) per well were dispensed into black wall/clear bottom 1536-well plates using a Multidrop Combi Dispenser (ThermoFisher Scientific, Waltham, MA). The assay plates were incubated overnight at 37 C to allow cell attachment to the well bottom, followed by the transfer of 23 nL compound or DMSO vehicle by a pintool work station (Kalypsys , San Diego, CA). After the assay plates were incubated for 1 hr at 37 C and 5% CO2, fluorescence intensities in the assay plates were measured by an Envision (PerkinElmer, Shelton, CT) plate reader using three labels for measuring blue, green and red fluorescence at […] 460, 535 and 590 nm respectively.
On the % scale 0 is the no-effect control and ±100 the full control effect.

Structure (SMILES) | fluorescence, relative to Rose Bengal | outcome
CC(C)C/C=C(\C=O)c1ccccc1 | -0.0295% | –
O=C(N[C@@H](Cc1ccccc1)[C@@H](O)C(=O)N1C[C@@H](O)[C@@H](O)C1)c1cc2cc(Cl)ccc2[nH]1 | -0.0064% | –
CS(C)=O | -0.246% | –
CCCCCCCCCCCCCCCCN | 0.0232% [at 46 µM] | –
C[C@]12CCC(=O)C=C1[C@@H]1C[C@@H]1[C@H]1[C@@H]3[C@@H]4C[C@@H]4[C@@]4(CCC(=O)O4)[C@@]3(C)CC[C@@H]12 | -0.218% [at 46 µM] | –
NC(=O)c1ccccc1 | 0.353% [at 95.7 µM] | –
CCCCCCCCS | -0.688% [at 95.7 µM] | –
O=C(O)c1cccnc1Nc1cccc(C(F)(F)F)c1 | -0.761% [at 46 µM] | –
CC(=O)Nc1cccc(N)c1 | -0.81% [at 95.7 µM] | –
N#Cc1ccc(CC(=O)c2cccc(C(F)(F)F)c2)cc1 | 0.053% | –
Nc1ncnc2c1ncn2[C@@H]1O[C@H](CO)[C@@H](O)[C@H]1O | -0.206% [at 46 µM] | –
CC(=O)OCC(=O)[C@@]1(O)CC[C@H]2[C@@H]3CCC4=CC(=O)C=C[C@]4(C)[C@@]3(F)[C@@H](O)C[C@@]21C | -0.399% [at 18.6 µM] | –
CC1(COc2ccc(CC3SC(=O)NC3=O)cc2)CCCCC1 (stereo not given) | -0.64% [at 46 µM] | –
O=C(O)c1ccccc1-n1cc(C(=O)O)c(=O)c2cc(Nc3c(F)cc(F)cc3Cl)c(Cl)cc21 | 0.0134% | –
CCC1=C(C)CN(C(=O)NCCc2ccc(S(=O)(=O)NC(=O)NC3CCC(C)CC3)cc2)C1=O (stereo not given) | -0.0553% [at 46 µM] | –
COc1ccc(C(=O)c2ccc(C)cc2)c(O)c1 | – | inactive
O=c1[nH][nH]c2ccccc12 | -0.162% [at 95.7 µM] | –
Cc1c(Cl)cccc1[N+](=O)[O-] | -0.304% | –
C/C(=C\C(C)CC(C)CC(C)C)C1CC(=O)OC1=O (stereo not given) | 0.118% | –
Cc1nc(C)c(C)nc1C | -0.565% | –

Structure (SMILES) | fluorescence, relative to Rose Bengal | outcome
CC(Cc1ccccc1)(NC(=O)CN)c1ccccc1 (stereo not given) | -0.28% [at 46 µM] | –
N#CCCCC(C#N)CCC#N (stereo not given) | -0.0886% | –
C[C@H]1C[C@H]2[C@@H]3CCC4=CC(=O)C=C[C@]4(C)[C@@]3(F)[C@@H](O)C[C@]2(C)[C@@]1(O)C(=O)COP(=O)(O)O | -0.084% | –
Cc1ccccc1CCO | 0.177% | –
CCOC(OCC)OCC | 0.0471% | –
NCCOCCOCCN | 0.0723% | –
CC(=O)Oc1cccc2c1C(=O)c1c(OC(C)=O)cc(C(=O)O)cc1C2=O | 0.189% [at 46 µM] | –
C/C=C1\[C@H]2C=C(C)C[C@]1(N)c1ccc(=O)[nH]c1C2 | -0.694% [at 46 µM] | –
Nc1ccc(C(=O)Oc2ccccc2)c(O)c1 | -0.0345% [at 46 µM] | –
Sc1nc(S)nc(S)n1 | -0.083% [at 46 µM] | –
O=C(O)c1ccc2c(c1)nc(C(=O)NC1CCN(C3CC3)CC1)n2Cc1cc(-c2ccc(Cl)s2)on1 | 0.429% [at 18.6 µM] | –
CCCCCCCCCCCCCCCCCCCl | -0.0738% [at 3.72 µM] | –
CC(C)Cc1nccs1 | -0.0764% [at 95.7 µM] | –
CCC(C)CCCC(C)(C)O (stereo not given) | -0.066% | –
CCCN(C1CCN(C(=O)C2CCNCC2)CC1)[C@@H]1CCc2ccc(OC)cc2C1 | -0.243% | –
O=c1c2ccccc2oc2ccccc12 | 0.167% | –
CC(C)NC(=O)c1ccccc1N | -0.652% | –
OCCOc1cccc(OCCO)c1 | 0.0971% | –
CC(C)(C)N | 0.0873% | –
Cc1c(Nc2ncccc2C(=O)O)cccc1C(F)(F)F | 0.539% [at 18.6 µM] | –
